Bioassay records deposited in PubChem by National Center for Advancing Translational Sciences (NCATS).
Only some compounds are listed: those with a hit (about 0.85% of all), similar ones and a draw of the others.
BCR signal inh: blocks chronic active B-cell receptor signaling. ABC-DLBCL IkBa-CBG/CBR reporter, luminescence ratio, 4 h. Potency, µM (doses to about 46.1 µM), for inactives: at the highest dose activity change, negative = inhibition, most hits filed as inhibitors. AID 493014. 340,000 compounds, 0.05% hits; active = well fitted inhibition curve with a large enough effect in the signal ratio, with a control signal flat, not every such curve was filed as active; inconclusive = small, poorly fitted or top-dose-only effect, or effect the other way, or a change in a side signal; the % refers to the signal ratio;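 note: potency is the fitted concentration of half-maximal effect; plate controls were basal doxycycline-induced cells for no effect and cells given 10 µM MG132 for full effect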
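Concentration-response series (up to 46 uM) were applied to TMD8 dual-reporter cells for 4 h at 37C with doxycycline. Green/red ratio, after filter-overlap correction, defined %Activity; red signal alone was normalised to basal cells and zero luminescence.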
TSHR antagonist: blocks TSH signaling through the human TSH receptor | P16473 | TSHR-expressing cells, TSH-stimulated cAMP HTRF, 2 h; hits give low values | activity change, negative = inhibition, % at 11.5 µM | 330,000 compounds, 0.2% hits;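 active = activity change below a set negative limit, meaning inhibition stronger than a set level, cut at about -70% in these data; inconclusive = activity change between two set negative limits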; note: % is set by controls: 0 for no effect and ±100 for the full control effect
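Freshly harvested TSHR cells receive pin-tooled compound, then EC80 TSH at 4nM final. After 2 hours at 37 deg C, antibody in lysis buffer and cAMP-d2 are added; 30 minutes at ambient temperature precede the HTRF read.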
Six1-Eya2 inh: blocks human Six1 binding to Eya2; Q15475+O00167; AlphaScreen GST-Six1/His-Eya2 binding, biochemical; hits give low values; activity change, % (no concentration beside the values); 360,000 compounds, 0.56% hits; AID 651725; note: % is set by controls: 0 for no effect and ±100 for the full control effect
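GST-Six1 + His-Eya2 (5X stock: 250/500 nM); Tris pH 8.0, 300 mM NaCl, 0.05% BSA, 0.02% Tween 20; GSH donor/Ni acceptor beads; 1 h 37 °C dark; AlphaScreen readout.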
CtBP-E1A blk: blocks the CtBP interaction with E1A; AlphaScreen GST-E1A/His-CtBP binding, 1536-well; hits give low values; activity change, % (concentration not given with the values); 340,000 compounds, 0.49% hits; AID 651724; note: % is set by controls: 0 for no effect and ±100 for the full control effect
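Protein mix (5X: 125 nM each GST-E1A, His-CtBP) was incubated with pinned compound 2 h at 37 deg C in dark, in 50 mM Tris pH 8.0 buffer with 300 mM NaCl. Glutathione donor and nickel acceptor beads followed; AlphaScreen signal read after 1 h.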
S-ASM inh: human S-ASM enzyme inhibition; P17405; placental ASM, HMU-PC fluorogenic substrate, 60 min; Potency, µM (highest dose often 57.5 µM), for the others: at the highest dose activity change, negative = inhibition, most hits filed as inhibitors; 340,000 compounds, 0.006% hits; AID 504937; active = well fitted inhibition curve with a large enough effect; inconclusive = small, poorly fitted or top-dose-only effect; inactive = no such curve, though single readings can be large or run the other way; note: potency is the fitted concentration of half-maximal effect
Target sequence (P17405 47-631 limits assumed): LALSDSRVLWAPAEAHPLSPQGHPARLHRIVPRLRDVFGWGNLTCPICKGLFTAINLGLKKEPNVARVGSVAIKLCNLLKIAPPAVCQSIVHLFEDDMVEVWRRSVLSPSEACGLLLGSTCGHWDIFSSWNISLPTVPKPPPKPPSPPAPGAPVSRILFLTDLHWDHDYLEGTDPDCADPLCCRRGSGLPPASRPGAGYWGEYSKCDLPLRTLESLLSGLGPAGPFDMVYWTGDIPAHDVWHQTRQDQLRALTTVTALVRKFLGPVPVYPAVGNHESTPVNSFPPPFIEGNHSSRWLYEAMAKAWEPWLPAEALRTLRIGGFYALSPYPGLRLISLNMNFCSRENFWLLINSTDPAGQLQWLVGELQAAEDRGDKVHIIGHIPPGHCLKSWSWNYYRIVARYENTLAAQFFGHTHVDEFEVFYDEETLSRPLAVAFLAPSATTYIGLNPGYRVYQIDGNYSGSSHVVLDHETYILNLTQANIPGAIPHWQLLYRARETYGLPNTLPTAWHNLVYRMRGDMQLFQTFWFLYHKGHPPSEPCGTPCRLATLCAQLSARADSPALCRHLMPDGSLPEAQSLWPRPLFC
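Fluorogenic HMU-PC substrate (9 uM final) is turned over by placental ASM in 60 min at 37 C after a 10 min compound preincubation. Reaction ended by alkaline stop (pH 10), with fluorescence read at 386/447 nm.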
An asterisk follows results filed as active; ? = inconclusive; · = no result given. Cut-off read from the data, not from the text of the source, unless noted: active = activity change below about -65%; inconclusive = mostly about -30% to -63%; inactive = weaker than that.

SMILES	BCR signal inh	TSHR antagonist	Six1-Eya2 inh	CtBP-E1A blk	S-ASM inh
COc1ccc(CCNC(=O)c2ccc(CNc3nc(=S)[nH]c4ccccc34)cc2)cc1OC	?	-9	3	-5	0%
CCC1CCCCN1S(=O)(=O)c1ccc(NC(=O)c2cccs2)cc1 (stereo not drawn)	?	-18	-3	-13	-12%
CN(CC(=O)Nc1cccc(F)c1)C(=O)c1ccc(COc2ccccc2)cc1	?	3	-70*	-9	-4%
CCN(CC)c1ccc(/C=N/Nc2ccc(C)cc2)c(O)c1	-7%	20	?	?	4%
Cc1cccc(C)c1OCc1nnc(SCC(=O)Nc2nccs2)o1	?	-3	-85*	-91*	-2%
COc1ccc(N=Nc2ccc(N)nc2N)cc1	?	24	?	?	-3%
Cc1ccc(-c2noc(C(C)NS(=O)(=O)c3ccc(C)cc3)n2)cc1 (stereo not drawn)	-5%	·	·	·	·
O=C(NNC(=O)c1ccccc1[N+](=O)[O-])c1ccccn1	-10%	8	-77*	2	2%
COc1ccccc1NC(=S)NN=C(C)c1ccccn1	·	·	-72*	-81*	-1%
COc1cc2c(cc1OC)C(=Cc1ccc(N(C)C)cc1)C=C2	·	·	-71*	-78*	-18%
COc1ccc(CCNc2nc(=S)[nH]c3cc(OC)c(OC)cc23)cc1OC	0%	-19	-88*	·	-6%
CC(Oc1cccc(Cl)c1)C(=O)Nc1nc(-c2ccccn2)cs1 (stereo not drawn)	?	-32	?	-74*	-2%
CCOC(=O)C1CCN(S(=O)(=O)c2csc(C(N)=O)c2)CC1	0%	15	1	5	4%
Oc1ccc(Cc2ccccc2)c2cccnc12	·	·	-75*	-92*	6%
CCN(CC)S(=O)(=O)c1ccc2c(c1)N(CC(=O)N1CCN(c3ccc(Cl)cc3)CC1)C(=O)CO2	6%	·	·	·	·
CSc1nnc(C)c(/C=C/Nc2ccc(Cl)cc2)n1	1%	6	-71*	?	-14%
Cc1ccc(NCC(=O)c2ccccc2)cc1Cl	7%	-1	2	2	1%
CN(Cc1ccccc1)S(=O)(=O)c1ccc(OCC(=O)NCc2ccccn2)cc1	2%	-104*	1	5	-4%
CN(C)c1ccc(C=C2C=Cc3ccccc32)cc1	·	·	-71*	-4	-8%
COc1ccc(-c2csc(NC(=O)CSc3nc(SC)ns3)n2)cc1	?	-74*	-5	·	-8%
COc1ccccc1CNC(=O)CCC1N=C2c3ccccc3N=C(SCc3ccc(Cl)cc3)N2C1=O (stereo not drawn)	1%	·	·	·	·
Cc1cc(=O)[nH]c(N/N=C/c2ccccc2Cl)n1	5%	-5	-2	·	-12%
COc1cc2[nH]c(=S)nc(NCC3CCCO3)c2cc1OC (stereo not drawn)	-3%	7	-90*	-87*	2%
CCOC(=O)/C(C#N)=N/Nc1c(C)n(C)n(-c2ccccc2)c1=O	-1%	28	-13	-7	-1%
CC(=NNC(=S)Nc1ccc(C)cc1)c1ccccn1	·	·	-85*	-8	-5%
SMILES	BCR signal inh	TSHR antagonist	Six1-Eya2 inh	CtBP-E1A blk	S-ASM inh
Cc1cc(C)c(NS(=O)(=O)c2cccc3cccnc23)c(C)c1	-2%	-6	-7	-1	-3%
Cc1ccc(CS(=O)(=O)Cc2ccc(C(=O)NCCc3ccc(Cl)cc3)o2)cc1	-5%	·	·	·	·
NC(=S)N=Nc1c(O)[nH]c2ccc(F)cc12	-7%	-6	-80*	13	-2%
COc1ccc(NS(=O)(=O)c2cccc(NC(=O)C3=NN(c4ccccc4)C(=O)CC3)c2)cc1	-1%	-112*	-11	·	-10%
CCN(CC)C(=O)c1sc2c(c1C)c(=O)n(-c1ccccc1)c(=O)n2CC(=O)N(CC)c1cccc(C)c1	-3%	·	·	·	·
Clc1ccccc1CN1CCC(Cc2ccccc2)CC1	?	19	5	-4	4%
